{"source": "PubChem BioAssay (EPA / NIEHS)", "note": "Records with an inconclusive call do not appear. Active and inactive are the calls of the source. The calls were made as follows: active = hit-call score of the fitted dose curve at least 0.9, where 1 is the maximum; inconclusive = response in the unintended direction; inactive = score below 0.9."}
{"tested_on": "rat Monoamine Oxidase, MAO-A, Central (MAOAC), gene 29253", "experiment": "NVS_ENZ_rMAOAC: NovaScreen (NVS) Enzymatic Assay for rat Monoamine Oxidase, MAO-A, Central (MAOAC) (AID 2283243);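 also: potency refers to inhibition seen as signal drop below DMSO baseline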", "summary_of_the_method": "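Rat brain tissue extract served as the cell-free enzyme source; activity was measured by radiometric scintillation counting 1.5 hours after compound addition. Loss of signal relative to DMSO baseline indicated inhibition; primary screen at 25 uM in duplicate.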"}
{"smiles": "CNC(=O)Oc1cccc2ccccc12", "AC50": "13.8 µM (active)"}
{"smiles": "Cc1ccc(N=CN(C)C=Nc2ccc(C)cc2C)c(C)c1", "AC50": "1.66 µM (active)"}
{"smiles": "Cc1nc(N(C)C)nc(OC(=O)N(C)C)c1C", "AC50": "12.8 µM (active)"}
{"tested_on": "guinea pig Muscarinic, Peripheral (Mperiperal) Receptor, Non-selective Binding, gene 100379235", "experiment": "NVS_GPCR_gMPeripheral_NonSelective: NovaScreen (NVS) G Protein-Coupled Receptor Assay for guinea pig Muscarinic, Peripheral (Mperiperal) Receptor, Non-selective Binding (AID 2283250)", "summary_of_the_method": "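Guinea pig bladder membranes, radioligand binding read 1 h after dosing by filter scintillation counting; loss of signal vs DMSO. Primary duplicate screen at 25 uM, then concentration-response up to 50 uM.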"}
{"smiles": "Cn1c(-c2ccccc2)cc(-c2ccccc2)[n+]1C", "AC50": "6.52 µM (active)"}
{"smiles": "COP(=S)(OC)SCn1nnc2ccccc2c1=O", "outcome": "inactive"}
{"smiles": "O=C1C2CC=CCC2C(=O)N1SC(Cl)(Cl)Cl", "note": "(configuration not stated)", "outcome": "inactive"}
{"smiles": "CCCN(CC)CC1COC2(CCC(C(C)(C)C)CC2)O1", "note": "(configuration not stated)", "outcome": "inactive"}
